The results in this text go back to ChEMBL document CHEMBL4513146, “CO-ADD screening of Karazin Kharkiv National University (Ukraine) compounds”.

Measured potencies and affinities stand elsewhere.

The first assay has as its system Staphylococcus aureus. The conditions noted are these: Concentration 32 ug.mL-1;; ASSAY_TEST Inhibition of Bacterial Growth; detection method Absorption (OD600); MEDIA CAMHB; plate type 384well; NBS; CORNING #3640; time 18 hr.
By Inhibition is commonly meant the change of the read-out against control, counted positive when it falls. As for `COC(=O)c1ccc(NC(=O)Cn2nc3ccc(S(=O)(=O)c4ccccc4)nn3c2=O)cc1`, the Inhibition is listed as -1.97%.

With `COc1cccc(Oc2nccn3c(=O)n(CC(=O)Nc4cccc(Br)c4)nc23)c1`, the Inhibition came out at 9.05%.

For `Cc1ccccc1Cn1nc2c(=O)n(-c3ccc(Br)cc3)ccn2c1=O`, the Inhibition worked out at 4.33%.

Take `Cc1ccc(-c2cc3c4nn(CC(=O)N5CCN(c6ccccc6F)CC5)c(=O)n4ccn3n2)cc1C`: the Inhibition amounted to 8.03%.

Regarding `CCOC(=O)c1cccc(NC(=O)Cn2nc3c4cc(-c5ccc(C)c(C)c5)nn4ccn3c2=O)c1`, the Inhibition was -12.42%.

Turning to `Cc1ccc(Sc2ccc3nn(CC(=O)Nc4cccc(Cl)c4)c(=O)n3n2)cc1`, the Inhibition was -1.85%.

Take `CC(C)Cn1c(=O)c2sccc2n2c(=O)n(CC(=O)NC(C)(C)C)nc12`: the Inhibition is -11.52%.

In the case of `Cc1ccc(-c2cc3c4nnc(SCC(=O)Nc5cccc(Cl)c5C)n4ccn3n2)cc1`, the Inhibition was -6.47%.

`CCCCc1ccc(NC(=O)Cn2nc3ccc(-c4ccc(C)c(C)c4)nn3c2=O)cc1`: the Inhibition is given as 7.91%.

`Cc1ccc(C)c(NC(=O)Cn2nc3cc(C)nc(Nc4ccc(F)cc4)n3c2=O)c1`: the Inhibition was -0.57%.

Regarding `CCc1ccc(N(Cc2cccc(OC)c2)S(=O)(=O)c2cccn3c(C)nnc23)cc1`, the Inhibition was -1.7%.

On to `Cc1ccc(-c2nnc3c(=O)n(CC(=O)Nc4cc(C)cc(C)c4)c4ccccc4n23)cc1`, for which the Inhibition stood at 10.86%.

Consider `COc1cccc(CN(c2ccc(F)c(F)c2)S(=O)(=O)c2ccc3nnc(C)n3c2)c1`, for which the Inhibition is 7.3%.

On to `Cc1cc(C)cc(Oc2nc3ccccc3n3c(=O)n(CC(=O)Nc4ccc5c(c4)OCO5)nc23)c1`, for which the Inhibition came out at 0.02%.

On to `Cc1ccc(-c2cc3c4nn(CC(=O)Nc5ccccc5Cl)c(=O)n4ccn3n2)cc1`, for which the Inhibition worked out at 2.52%.

`CC(C)CCn1c(=O)c2ccc(C(=O)NC3CCCC3)cc2n2c(=O)n(CC#N)nc12`: the Inhibition turned out to be 11.46%.

In the case of `O=C(NCc1ccccc1)c1ccc2nn(CC(=O)N3CCN(c4ccccc4)CC3)c(=O)n2c1`, the Inhibition is on record as 4.31%.

For the compound `COc1cccc(CN(c2ccccc2)S(=O)(=O)c2ccc3nncn3c2)c1`, the Inhibition was found to be 6.2%.

Take `O=C(Cn1nc2c(Oc3ccccc3)nccn2c1=O)Nc1ccc(F)cc1Cl`: the Inhibition worked out at 2.27%.

Take `COc1ccc(CNC(=O)CSc2nnc3c4cc(-c5ccc(C)cc5)nn4ccn23)cc1OC`: the Inhibition was 5.65%.

With `COc1ccccc1CNC(=O)Cn1nc2c(N3CCC(C)CC3)nccn2c1=O`, the Inhibition was found to be 13.11%.

Consider `Cc1cccc(NC(=O)c2ccc3nnc(SCC(=O)Nc4ccc(Br)cc4)n3c2)c1`, for which the Inhibition came to 11.58%.

For the compound `CC(C)c1nnc2c(=O)n(CC(=O)Nc3ccc(Br)cc3F)c3ccccc3n12`, the Inhibition worked out at 7.11%.

As to `COc1ccccc1Cn1c(=O)c2sccc2n2c(=O)n(Cc3ccc(Br)cc3)nc12`, the Inhibition is listed as 5.17%.

As for `CCc1nnc2c(SCC(=O)Nc3cccc(OC)c3)nc3ccccc3n12`, the Inhibition is 0.35%.

On to `CCOc1ccc(-n2ccn3c(SCC(=O)Nc4ccc(C)cc4)nnc3c2=O)cc1`, for which the Inhibition came out at 15.66%.

`CN(Cc1ccccc1)C(=O)CSc1nnc2c3cc(-c4ccccc4)nn3ccn12`: the Inhibition stood at 11.08%.

For `O=C(Cn1nc2c(Sc3ccccc3)nccn2c1=O)Nc1ccc2c(c1)OCCO2`, the Inhibition is -4.66%.

Consider `CCc1nnc2c(SCC(=O)Nc3cc(Cl)ccc3C)nc3ccccc3n12`, for which the Inhibition was found to be 13.83%.

With `Cc1ccc(Oc2nccn3c(=O)n(CC(=O)NCc4ccccc4Cl)nc23)cc1`, the Inhibition was 12.36%.

Consider `COc1cc(NC(=O)Cn2nc3c(Oc4ccccc4)nccn3c2=O)cc(OC)c1`, for which the Inhibition is given as 11.4%.

As to `CCc1nnc2c(SCC(=O)Nc3ccc(Cl)cc3)nc3ccccc3n12`, the Inhibition amounted to 15.07%.

On to `CCCCc1ccc(NC(=O)Cn2nc3c(N4CCSCC4)nc4ccccc4n3c2=O)cc1`, for which the Inhibition stood at 10.09%.

As to `O=C(Cn1nc2c(SC3CCCCC3)nccn2c1=O)N1CCN(c2ccc(F)cc2)CC1`, the Inhibition was determined as 8.31%.

For the compound `COc1ccc(NC(=O)Cn2nc3c(Oc4ccccc4)nccn3c2=O)cc1OC`, the Inhibition was determined as 1.69%.

As for `COc1ccc(NC(=O)C(C)Sc2nnc3c(=O)n(-c4ccc(C)c(C)c4)ccn23)cc1` (stereo not given), the Inhibition turned out to be 7%.

As for `COc1ccccc1-n1ccn2c(SCc3ccccc3Cl)nnc2c1=O`, the Inhibition is 15.04%.

`Cc1nnc2ccc(S(=O)(=O)N(Cc3ccccc3Cl)c3cccc(F)c3)cn12`: the Inhibition is -1.06%.

Consider `CSc1cccc(NC(=O)Cn2nc3c(N4CCCC(C)C4)nccn3c2=O)c1` (stereo not given), for which the Inhibition is given as -21.6%.

On to `O=c1c2sccc2n2c(=S)[nH]nc2n1CC1CCCO1` (stereo not given), for which the Inhibition is given as 3.07%.

The test system of the next assay is Escherichia coli. The conditions noted are these: Concentration 32 ug.mL-1;; ASSAY_TEST Inhibition of Bacterial Growth; detection method Absorption (OD600); MEDIA CAMHB; plate type 384well; NBS; CORNING #3640; time 18 hr.
Take `COC(=O)c1ccc(NC(=O)Cn2nc3ccc(S(=O)(=O)c4ccccc4)nn3c2=O)cc1`: the Inhibition is listed as -13.66%.

`COc1cccc(Oc2nccn3c(=O)n(CC(=O)Nc4cccc(Br)c4)nc23)c1`: the Inhibition was -6.35%.

For the compound `Cc1ccccc1Cn1nc2c(=O)n(-c3ccc(Br)cc3)ccn2c1=O`, the Inhibition stood at 1.73%.

Consider `Cc1ccc(-c2cc3c4nn(CC(=O)N5CCN(c6ccccc6F)CC5)c(=O)n4ccn3n2)cc1C`, for which the Inhibition was found to be 4.31%.

`CCOC(=O)c1cccc(NC(=O)Cn2nc3c4cc(-c5ccc(C)c(C)c5)nn4ccn3c2=O)c1`: the Inhibition is -16.13%.

Consider `Cc1ccc(Sc2ccc3nn(CC(=O)Nc4cccc(Cl)c4)c(=O)n3n2)cc1`, for which the Inhibition is -11.91%.

Turning to `CC(C)Cn1c(=O)c2sccc2n2c(=O)n(CC(=O)NC(C)(C)C)nc12`, the Inhibition is given as -13.32%.

Turning to `Cc1ccc(-c2cc3c4nnc(SCC(=O)Nc5cccc(Cl)c5C)n4ccn3n2)cc1`, the Inhibition is given as -2.31%.

Turning to `CCCCc1ccc(NC(=O)Cn2nc3ccc(-c4ccc(C)c(C)c4)nn3c2=O)cc1`, the Inhibition was -1.54%.

Take `Cc1ccc(C)c(NC(=O)Cn2nc3cc(C)nc(Nc4ccc(F)cc4)n3c2=O)c1`: the Inhibition was -5.84%.

In the case of `CCc1ccc(N(Cc2cccc(OC)c2)S(=O)(=O)c2cccn3c(C)nnc23)cc1`, the Inhibition is reported as -9.35%.

`Cc1ccc(-c2nnc3c(=O)n(CC(=O)Nc4cc(C)cc(C)c4)c4ccccc4n23)cc1`: the Inhibition turned out to be 0.18%.

In the case of `COc1cccc(CN(c2ccc(F)c(F)c2)S(=O)(=O)c2ccc3nnc(C)n3c2)c1`, the Inhibition is recorded as -2.88%.

As to `Cc1cc(C)cc(Oc2nc3ccccc3n3c(=O)n(CC(=O)Nc4ccc5c(c4)OCO5)nc23)c1`, the Inhibition was -5.83%.

As for `Cc1ccc(-c2cc3c4nn(CC(=O)Nc5ccccc5Cl)c(=O)n4ccn3n2)cc1`, the Inhibition is -6.02%.

Take `CC(C)CCn1c(=O)c2ccc(C(=O)NC3CCCC3)cc2n2c(=O)n(CC#N)nc12`: the Inhibition is reported as 0.05%.

`O=C(NCc1ccccc1)c1ccc2nn(CC(=O)N3CCN(c4ccccc4)CC3)c(=O)n2c1`: the Inhibition was -4.36%.

`COc1cccc(CN(c2ccccc2)S(=O)(=O)c2ccc3nncn3c2)c1`: the Inhibition is recorded as -8.56%.

In the case of `O=C(Cn1nc2c(Oc3ccccc3)nccn2c1=O)Nc1ccc(F)cc1Cl`, the Inhibition was -4.59%.

Consider `COc1ccc(CNC(=O)CSc2nnc3c4cc(-c5ccc(C)cc5)nn4ccn23)cc1OC`, for which the Inhibition is -0.16%.

Regarding `COc1ccccc1CNC(=O)Cn1nc2c(N3CCC(C)CC3)nccn2c1=O`, the Inhibition is recorded as -0.77%.

Regarding `Cc1cccc(NC(=O)c2ccc3nnc(SCC(=O)Nc4ccc(Br)cc4)n3c2)c1`, the Inhibition was found to be 0.25%.

For the compound `CC(C)c1nnc2c(=O)n(CC(=O)Nc3ccc(Br)cc3F)c3ccccc3n12`, the Inhibition turned out to be 1.53%.

Consider `COc1ccccc1Cn1c(=O)c2sccc2n2c(=O)n(Cc3ccc(Br)cc3)nc12`, for which the Inhibition turned out to be 2.24%.

For `CCc1nnc2c(SCC(=O)Nc3cccc(OC)c3)nc3ccccc3n12`, the Inhibition is given as -7.16%.

On to `CCOc1ccc(-n2ccn3c(SCC(=O)Nc4ccc(C)cc4)nnc3c2=O)cc1`, for which the Inhibition turned out to be 2.17%.

In the case of `CN(Cc1ccccc1)C(=O)CSc1nnc2c3cc(-c4ccccc4)nn3ccn12`, the Inhibition was -11.2%.

As for `O=C(Cn1nc2c(Sc3ccccc3)nccn2c1=O)Nc1ccc2c(c1)OCCO2`, the Inhibition is reported as -0.55%.

As for `CCc1nnc2c(SCC(=O)Nc3cc(Cl)ccc3C)nc3ccccc3n12`, the Inhibition is given as -0.41%.

As to `Cc1ccc(Oc2nccn3c(=O)n(CC(=O)NCc4ccccc4Cl)nc23)cc1`, the Inhibition is -4.03%.

For the compound `COc1cc(NC(=O)Cn2nc3c(Oc4ccccc4)nccn3c2=O)cc(OC)c1`, the Inhibition amounted to 1.31%.

As for `CCc1nnc2c(SCC(=O)Nc3ccc(Cl)cc3)nc3ccccc3n12`, the Inhibition was 2.66%.

Turning to `CCCCc1ccc(NC(=O)Cn2nc3c(N4CCSCC4)nc4ccccc4n3c2=O)cc1`, the Inhibition is 1.07%.

As to `O=C(Cn1nc2c(SC3CCCCC3)nccn2c1=O)N1CCN(c2ccc(F)cc2)CC1`, the Inhibition is given as -3.97%.

Consider `COc1ccc(NC(=O)Cn2nc3c(Oc4ccccc4)nccn3c2=O)cc1OC`, for which the Inhibition is listed as -7.24%.

Regarding `COc1ccc(NC(=O)C(C)Sc2nnc3c(=O)n(-c4ccc(C)c(C)c4)ccn23)cc1` (stereo not given), the Inhibition is listed as -4.16%.

For `COc1ccccc1-n1ccn2c(SCc3ccccc3Cl)nnc2c1=O`, the Inhibition is on record as -4.4%.

In the case of `Cc1nnc2ccc(S(=O)(=O)N(Cc3ccccc3Cl)c3cccc(F)c3)cn12`, the Inhibition was -5.9%.

On to `CSc1cccc(NC(=O)Cn2nc3c(N4CCCC(C)C4)nccn3c2=O)c1` (stereo not given), for which the Inhibition is -14.98%.

Take `O=c1c2sccc2n2c(=S)[nH]nc2n1CC1CCCO1` (stereo not given): the Inhibition is -0.32%.
